In all, about 47,000 compounds went through this assay and about 3,100 (6.6%) were called active. Cut-off read from the data, not from the text of the source: active = inhibition above about 30%; inactive = the rest. Shown is part of a subset that was picked to be rich in actives.
target: Ubiquitin carboxyl-terminal hydrolase 17-like protein 5 (Homo sapiens) (UniProt A8MUK1); assay: blocks human USP17 ubiquitin-rhodamine cleavage (AID 1645855); settings: purified USP17, Ub-rhodamine cleavage fluorescence, 3 h; at 50 µM; active compounds read high
Sequence (A8MUK1 whole entry, looked up): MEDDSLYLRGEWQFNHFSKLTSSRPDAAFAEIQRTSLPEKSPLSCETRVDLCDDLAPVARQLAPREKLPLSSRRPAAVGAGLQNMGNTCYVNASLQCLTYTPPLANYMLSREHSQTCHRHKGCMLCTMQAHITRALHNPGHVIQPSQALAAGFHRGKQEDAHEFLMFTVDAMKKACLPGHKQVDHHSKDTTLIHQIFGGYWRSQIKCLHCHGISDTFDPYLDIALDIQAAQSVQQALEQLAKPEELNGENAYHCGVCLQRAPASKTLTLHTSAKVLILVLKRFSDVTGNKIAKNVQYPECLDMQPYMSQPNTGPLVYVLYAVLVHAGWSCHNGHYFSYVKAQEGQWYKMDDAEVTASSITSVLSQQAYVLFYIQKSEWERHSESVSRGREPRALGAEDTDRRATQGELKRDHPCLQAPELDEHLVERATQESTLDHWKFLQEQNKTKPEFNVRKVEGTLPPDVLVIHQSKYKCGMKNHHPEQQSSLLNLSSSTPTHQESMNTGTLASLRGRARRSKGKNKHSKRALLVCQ

Row | SMILES | inhibition
1 | Cn1c(=O)c2c(nc(N3CCN(C(=O)c4ccco4)CC3)n2CCSc2nc3ccccc3s2)n(C)c1=O | 0.301% (inactive)
2 | Cc1nn(-c2ccc(F)cc2F)c2c1C(C(=O)c1ccc3c(c1)OCO3)CC(=O)N2 (centres undefined) | 9.19% (inactive)
3 | COc1ccc(OC)c(NC(=O)C(Cc2c[nH]c3ccccc23)N2CCS(=O)(=O)CC2)c1 (centres undefined) | 3.96% (inactive)
4 | CC1CCN(c2ncc3c(n2)CCC(C(=O)NC(C)c2cccnc2)C3)CC1 (centres undefined) | -33.2% (inactive)
5 | COc1ccccc1NC(=O)c1cccc(S(=O)(=O)N2CCc3ccccc32)c1 | -7.94% (inactive)
6 | COc1ccc(Cl)cc1NC(C)c1nc2sc(C)c(C)c2c(=O)[nH]1 (centres undefined) | -21.9% (inactive)
7 | COc1ccc(-c2noc(C3(c4ccccc4)CCOCC3)n2)cc1 | 19.3% (inactive)
8 | O=S(=O)(Cc1ccccc1)N1CC2(CCN(CC3CCCC3)CC2)C1 | 0.208% (inactive)
9 | CCc1ccc(-n2c(=O)c3ccccc3n(CC(=O)NCCC3=CCCCC3)c2=O)cc1 | 64.3% (active)
10 | Cc1cc2oc(C(=O)Nc3ccc4c(c3)NC(=O)CO4)c(C)c2cc1Cl | 11.8% (inactive)
11 | CNC(=O)[C@@]12CCC3(CCN(C(=O)c4cc(C)on4)CC3)[C@@H]1CN(C)C2 | 3.02% (inactive)
12 | C=C1CCC2[C@](C)(CCC[C@]2(C)C(=O)OC)[C@H]1CCc1ccoc1CNCC(=O)O (some centres undefined) | 28% (inactive)
13 | Cc1nn(-c2ccc(F)cc2F)c2c1C(C(=O)c1cc3ccccc3o1)CC(=O)N2 (centres undefined) | 31.3% (active)
14 | Cc1csc(C2(NC(=O)Cc3cc(C)on3)CCCC2)n1 | 31.4% (active)
15 | Cc1ccccc1-c1nc(-c2cccc(OCC(=O)N3CCOCC3)c2)no1 | 48.9% (active)
16 | Fc1ccc(-n2cc(-c3ccccc3)c3c(NCc4ccco4)ncnc32)cc1 | -3.63% (inactive)
17 | COc1ccc(C(=O)N2CC(=O)N(Cc3ccccc3)CC(O)C2)cc1 (centres undefined) | -3.64% (inactive)
18 | O=C(Nc1ccc(-c2nc3cccnc3s2)cc1)C(c1ccccc1)c1ccccc1 | -146% (inactive)
19 | O=C(c1sc(N2CCCCC2)nc1-c1ccccc1)c1c[nH]c2ccccc12 | -31.2% (inactive)
20 | COc1cccc(N2CCCN(C(=O)c3ccc4nc(C)[nH]c4c3)CC2)c1 | -10.9% (inactive)
21 | N#Cc1ccc(Oc2ncnc3ccccc23)cc1 | 4.86% (inactive)
22 | COc1ccccc1C(=O)Nc1cccc(Oc2ccccc2)c1 | 12.6% (inactive)
23 | Cc1cc(Nc2ccc(C(=O)NCC(C)C)cc2)n2nc(-c3cccnc3)nc2n1 | -7.54% (inactive)
24 | COCCNC(=O)C1c2ccccc2C(=O)N(C2CCCC2)C12CCCCC2 (centres undefined) | -1.76% (inactive)

Row | SMILES | inhibition
25 | COc1ccc2nc3c(cc2c1)CN(Cc1ccccc1)C(=O)O3 | 18.5% (inactive)
26 | COc1cc(CNc2nn[nH]n2)ccc1OCc1ccc(C)cc1 | 5.1% (inactive)
27 | O=C(Nc1c(C(=O)N2CCOCC2)oc2ccccc12)c1ccccc1F | -1.41% (inactive)
28 | O=C(Nc1cccnc1Cl)c1noc2c1COc1ccccc1-2 | 15% (inactive)
29 | CSCC[C@H](NC(=O)N1CCn2c1nc1ccccc12)C(=O)NCc1ccc2c(c1)OCO2 | 14.2% (inactive)
30 | COc1ccc2[nH]cc(CCNC(=O)Cc3csc(-c4cc(OC)c(OC)c(OC)c4)n3)c2c1 | 8.14% (inactive)
31 | CN1CCN(c2ncc3c(=O)n(Cc4ccccn4)ccc3n2)CC1 | 11.4% (inactive)
32 | COc1cccc(CC2(NC(=O)c3ccccc3)N=C3C=CC=CN3C2=O)c1OC (centres undefined) | 16.5% (inactive)
33 | C#CCOc1ccc(CN2CCc3nc(-c4cccnc4)[nH]c(=O)c3C2)cc1OC | -0.00604% (inactive)
34 | O=C(Cn1cc(S(=O)(=O)Cc2ccccc2F)c2ccccc21)N1CCCCCC1 | -0.288% (inactive)
35 | Cc1ccc(C(=O)N2CCc3cc(-c4csc(NC(=O)CNc5ccccc5)n4)ccc32)cc1 | 32.4% (active)
36 | COc1ccc(NS(=O)(=O)c2cc(NC(=O)/C=C/c3cccc(OC)c3)ccc2OC)cc1 | -3.35% (inactive)
37 | Cc1ccc(CN2C(=O)CS(=O)(=O)C(C)C2=O)cc1 (centres undefined) | 0.155% (inactive)
38 | COc1cccc(-n2nnc(-c3nnc(-c4ccccc4)o3)c2C)c1 | 54.7% (active)
39 | CN1[C@@H](CCC(=O)N2CCN(c3ccccc3)CC2)CNC(=O)[C@H]2NCC[C@H]21 | 7.19% (inactive)
40 | O=C(Nc1ccccc1[N+](=O)[O-])N1CCN(c2ccc3nnc(-c4ccccc4)n3n2)CC1 | 12.5% (inactive)
41 | Cc1nn(-c2cccc(F)c2)c2c1c(C)c(CCC(=O)NCc1ccccn1)c(=O)n2C | 32.6% (active)
42 | CNC(=O)c1sc2nccnc2c1C1CCN(c2ccncn2)CC1 | -8.22% (inactive)
43 | CNC(=O)c1cnn2c(C3CCCN(c4ncccn4)C3)ccnc12 (centres undefined) | 2.6% (inactive)
44 | O=C(c1sc2cnccc2c1-n1cccc1)N1CCc2ccccc2C1 | 8.13% (inactive)
45 | O=c1ccc(-c2nc(-c3cnccn3)no2)cn1Cc1ccccc1C(F)(F)F | 7.06% (inactive)
46 | O=C(Cn1cccc(-c2nc(-c3ccccc3)no2)c1=O)Nc1ccccc1F | 33% (active)
47 | CCOc1ccccc1NC(=O)Nc1cc(-c2nc3ccccc3o2)ccc1OC | 57.1% (active)
48 | O=C(NC1CCCC1)C1c2cc(Br)ccc2OCC(=O)N1C1CCCC1 (centres undefined) | -0.00685% (inactive)

Row | SMILES | inhibition
49 | CCN1CCN(S(=O)(=O)c2ccc3c(c2)CC(C)N3C(=O)C2CC2)CC1 (centres undefined) | 2.74% (inactive)
50 | CCCc1cc(=O)oc2cc(OC(=O)C3CCN(C(=O)c4ccc(Cl)cc4)CC3)ccc12 | 10.2% (inactive)
51 | CCOc1ccc2[nH]c3c(=O)n(Cc4cccnc4)cnc3c2c1 | 25.4% (inactive)
52 | COc1ccc(-c2nc(-c3nnn(Cc4cccc(F)c4)c3C)no2)cc1 | -0.491% (inactive)
53 | Cc1ccn2cc(-c3ccc(NS(=O)(=O)c4cc(C)c(C)cc4C)cc3)nc2n1 | -32.9% (inactive)
54 | COc1ccc(NC(=O)c2cc(CN3CCOCC3)on2)cc1 | -3.06% (inactive)
55 | CC1=NS(=O)(=O)N(Cc2ccccc2)C=C1C(=O)Nc1cc(F)ccc1F | -4.7% (inactive)
56 | CC(=O)O[C@H]1CC[C@@]2(C)C(CC[C@]3(C)C2CCC2[C@@]4(C)CC[C@H](C(C)(C)O)C4C[C@H](O)[C@]23C)C1(C)C (some centres undefined) | 0.105% (inactive)
57 | CC(C)(C)n1nc(C2CC2)c(Br)c1NC(=O)c1ccccc1F | 93.7% (active)
58 | Cc1ccccc1NC(=O)CSc1nnc(C2CC2)n1Cc1ccccc1 | -1.39% (inactive)
59 | Cc1cccc(OCCCC(=O)Nc2sc3c(c2C(N)=O)CCCC3)c1C | -11% (inactive)
60 | CC(C)NC(=O)N1CCCN(C2CCN(Cc3ccccc3)C2=O)CC1 (centres undefined) | -36.9% (inactive)
61 | O=C1CN(C(=O)c2cccc3ccccc23)C(c2ccc(F)cc2)c2cc(Br)ccc2N1 (centres undefined) | 2.94% (inactive)
62 | O=C(Nc1ccc2cn[nH]c2c1)c1cnn(-c2ccccc2)n1 | 38.2% (active)
63 | CC(C)n1ncc2[nH]c(C3CCCN(C(=O)Nc4ccc(F)cc4)C3)nc21 (centres undefined) | -4.82% (inactive)
64 | COc1cccc(-c2nnc(-c3ccccc3NS(=O)(=O)c3ccc(C)cc3)o2)c1 | 15.5% (inactive)
65 | CCCCn1c(=O)[nH]c2cc(-c3nc(-c4ccccn4)no3)ccc2c1=O | -20.4% (inactive)
66 | COc1ccc(CCNC(=O)CSc2cn(CCNC(=O)c3ccccc3C)c3ccccc23)cc1OC | 18.8% (inactive)
67 | COCCn1c(=O)[nH]c2cc(C(=O)NCCNc3ccc([N+](=O)[O-])cc3C#N)ccc2c1=O | 53.7% (active)
68 | COc1ccc(-c2cc(C(=O)Nc3sccc3C(N)=O)c3ccccc3n2)cc1 | -139% (inactive)
69 | Cc1ccccc1N1C(=O)COc2ccc3ccccc3c2C1C(=O)NC1CCCC1 (centres undefined) | -5.8% (inactive)
70 | O=C(O)c1c2c(nc3ccccc13)/C(=C/c1ccc(F)cc1)CCC2 | 4.5% (inactive)
71 | COc1cccc(O[C@@H]2C[C@@H](NC(=O)c3ccnn3C)[C@H](N3CCCC3)[C@H]2O)c1 | -13.7% (inactive)
72 | O=c1oc2cccnc2n1Cc1ccccc1F | 13% (inactive)

Row | SMILES | inhibition
73 | CCOc1ccc(NC(=O)Cn2cc(C(=O)c3ccc(Cl)cc3)c(=O)c3cc(OC)ccc32)cc1 | 57.1% (active)
74 | Cc1nc(SCC#N)c2oc3ccccc3c2n1 | 60.3% (active)
75 | CC1CCN(C(=O)CSc2ccc3nnc(-c4cccc(F)c4)n3n2)CC1 | -2.06% (inactive)
76 | CC1CCN(S(=O)(=O)c2cccn(CC(=O)Nc3ccc(F)cc3)c2=O)CC1 | -5.61% (inactive)
77 | O=C(Cc1cccc2ccccc12)Nc1nc2ccc(F)cc2s1 | 23.9% (inactive)
78 | COc1ccc(-c2noc(-c3ccc(N(C)Cc4ccco4)nn3)n2)cc1 | 30.7% (active)
79 | CCC1(C)Cc2c(sc3nc(SCC(=O)NCCc4ccccc4)nc(N)c23)CO1 (centres undefined) | -6.11% (inactive)
80 | O=C(NCc1ccccc1)c1cc(-c2ccncc2)n[nH]1 | -3.2% (inactive)
81 | C=C(NC(=O)C(=C)NC(=O)c1csc(C2=N[C@@H]3c4csc(n4)[C@H]4NC(=O)c5csc(n5)[C@H]([C@](C)(O)[C@@H](C)O)NC(=O)C5CSC(=N5)/C(=C/C)NC(=O)C([C@@H](C)O)NC(=O)c5csc(n5)[C@]3(CC2)NC(=O)[C@H](C)NC(=O)C(=C)NC(=O)[C@H](C)NC(=O)C([C@@H](C)CC)NC2C=Cc3c(C(C)O)cc(nc3[C@H]2O)C(=O)OC4C)n1)C(N)=O (some centres undefined) | 53.2% (active)
82 | O=C(c1ccc(F)cc1)N1CCCC(c2nc(-c3ccccc3)no2)C1 (centres undefined) | 11.7% (inactive)
83 | COc1ccc(CNC(=O)Cn2ncc3ccc(C)cc32)cc1 | 16.8% (inactive)
84 | O=C(NCCc1ccccc1)N1CC[C@@H]2CN(Cc3cccnc3)S(=O)(=O)[C@@H]2CC1 | -8.52% (inactive)
85 | CN(C)C(=O)C1CN(Cc2cccc(C#N)c2)Cc2ccnn2C1 (centres undefined) | -3.45% (inactive)
86 | O=C(COc1ccccc1)NCCc1nc2ccccc2[nH]1 | 18.3% (inactive)
87 | O=C(NCCc1ccccc1)c1cc2c(s1)CS(=O)(=O)C2 | 6.74% (inactive)
88 | C=C1CCC2[C@](C)(CCC[C@]2(C)C(=O)OC)[C@H]1CCc1ccoc1C[N+](C)(C)Cc1ccccc1 (some centres undefined) | 31.1% (active)
89 | Cc1ccccc1CNC(=O)C1CCN(c2cnc3nccnc3c2)CC1 | -13% (inactive)
90 | Cn1cc(CCNC(=O)c2cc3ccccc3[nH]2)c2cccnc21 | -17.1% (inactive)
91 | O=C(NCCc1ccccc1)c1ccc2c(=O)n(Cc3ccco3)c(=O)n(Cc3cccc([N+](=O)[O-])c3)c2c1 | 53.8% (active)
92 | c1ccc(Nc2cc(CC3CCN(Cc4cnc[nH]4)CC3)ncn2)nc1 | -12.1% (inactive)
93 | Cc1nc(C2CCCN2)nc2c1CCC(=O)N2CC1CCCCC1 (centres undefined) | 3.63% (inactive)
94 | CC1CCCN(C(=O)c2cc(S(=O)(=O)N3CCCCC3)ccc2Cl)C1 (centres undefined) | -1.66% (inactive)

— PubChem BioAssay AID1645855 (Buhrlage Lab, Dana-Farber Cancer Institute and Novartis …, 2021)
